This note sets out measurements from PubChem BioAssay (NCATS).

Test [1] addresses Rap guanine nucleotide exchange factor 3 (Homo sapiens) (UniProt O95398). Description: Confirmatory qHTS for agonist of cAMP-regulated guanine nucleotide exchange factor 3 (EPAC1) (AID 1645881).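 Note: EPAC1 catalysed release of BODIPY-GDP from Rap1B seen as fluorescence loss; 100% = effect of cAMP agonist control; nearly all actives have a fitted effect of over 75% in size.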 A general note: Quantitative high-throughput screening tests each substance at several concentrations.
Test [2] concerns the target Rap guanine nucleotide exchange factor 4 (Homo sapiens) (UniProt Q8WZA2). The test can be described thus: Confirmatory qHTS for agonist of cAMP-regulated guanine nucleotide exchange factor 4 (EPAC2) (AID 1645884). Note: % is set by controls: 0 for no effect and ±100 for the full control effect; nearly all actives have a fitted effect of over 65% in size.
The target in test [3] is Rap guanine nucleotide exchange factor 3 (Homo sapiens) (UniProt O95398). Description: Counterscreen qHTS for antagonist of cAMP-regulated guanine nucleotide exchange factor 3 (EPAC1) (AID 1645888).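 Note: fluorescence loss as bound BODIPY-GDP is released from Rap1B; % of control where 0% means no effect.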 In short, it runs like this: (§1)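 Rap1B–BODIPY-GDP (250 nM) with 50 uM GDP; compounds pin-transferred to 9.74 nM–152 uM final (activator) or from 7.32 nM upwards (inhibitor). Fluorescence Ex/Em 480/540 nm read at 5 and 30 min, then after adding cAMP or buffer, at room temperature.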
Chain of Rap guanine nucleotide exchange factor 3 (Homo sapiens) (O95398 whole entry, looked up): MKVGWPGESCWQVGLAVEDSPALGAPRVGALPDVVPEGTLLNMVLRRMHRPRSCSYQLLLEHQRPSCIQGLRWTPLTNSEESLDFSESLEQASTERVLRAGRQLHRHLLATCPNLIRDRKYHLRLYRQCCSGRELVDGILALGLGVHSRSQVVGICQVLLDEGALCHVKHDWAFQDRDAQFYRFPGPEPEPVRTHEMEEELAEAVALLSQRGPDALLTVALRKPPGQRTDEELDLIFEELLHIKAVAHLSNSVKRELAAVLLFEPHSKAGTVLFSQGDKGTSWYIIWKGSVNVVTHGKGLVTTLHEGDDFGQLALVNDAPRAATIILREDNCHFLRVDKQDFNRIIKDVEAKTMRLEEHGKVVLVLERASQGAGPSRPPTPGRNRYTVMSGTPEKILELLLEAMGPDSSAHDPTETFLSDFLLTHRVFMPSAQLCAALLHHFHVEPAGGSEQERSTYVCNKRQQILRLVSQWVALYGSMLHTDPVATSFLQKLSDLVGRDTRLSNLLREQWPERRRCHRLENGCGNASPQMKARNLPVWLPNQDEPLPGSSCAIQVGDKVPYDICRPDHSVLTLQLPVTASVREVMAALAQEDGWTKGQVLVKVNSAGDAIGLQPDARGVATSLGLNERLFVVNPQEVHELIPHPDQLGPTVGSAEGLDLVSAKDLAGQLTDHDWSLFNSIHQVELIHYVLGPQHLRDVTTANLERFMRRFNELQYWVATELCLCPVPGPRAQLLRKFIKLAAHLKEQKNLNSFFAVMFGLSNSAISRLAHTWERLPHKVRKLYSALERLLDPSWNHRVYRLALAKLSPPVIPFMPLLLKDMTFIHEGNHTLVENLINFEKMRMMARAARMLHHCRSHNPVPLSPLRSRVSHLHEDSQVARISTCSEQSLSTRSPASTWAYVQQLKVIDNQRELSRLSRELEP

Test [4] has the same target. The test can be described thus: Counterscreen qHTS for agonist of cAMP-regulated guanine nucleotide exchange factor 3 (EPAC1) (AID 1645889). For activation: % of control where 0% means no effect. Note: nearly all actives have a fitted effect of over 40% in size. Note: potency is the fitted concentration of half-maximal effect. The procedure, abridged:
as §1
On the technique in general: A counterscreen serves to expose hits that act by an unwanted route or on another target.

The target of test [5] is Mitogen-activated protein kinase 10 (Mus musculus) (UniProt Q61831). Description: JNK3 AlphaScreen Assay (AID 530; active = well fitted curve in either direction with a large enough effect, not every such curve was filed as active;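 note: kinase came from lysate of stimulated human HepG2 cells; signal reports phosphorylation of biotinylated GST-cJun 1-79 at Ser73 with 10 µM ATP; series mostly up to about 57 µM; % is set by controls: 0 for no effect and ±100 for the full control effect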). The procedure, abridged: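 qHTS format: compounds tested as titrations against IL-1beta/TNF-alpha-activated HepG2 lysate JNK3 with biotin-GST-cJun substrate and 10 uM ATP at room temperature. Loss of anti-phospho-cJun AlphaScreen signal indicates inhibition.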
Background: Alpha assays give light when donor and acceptor beads are brought close together.

For test [6], the target named is Cytochrome P450 3A4 (Homo sapiens) (UniProt P08684). Description: qHTS Assay for Inhibitors and Substrates of Cytochrome P450 3A4 (AID 884). Note: series mostly up to about 57 µM; % is set by controls: 0 for no effect and ±100 for the full control effect; nearly all actives have a fitted effect of over 50% in size. In short, it runs like this:
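20 nM human CYP3A4 with 25 uM Luciferin-PPXE (at KM) in 200 mM KPO4, preincubated 10 min with compound; NADPH regeneration started a 60 min RT reaction. Luciferin detected by luminescence, normalized to 57 uM ketoconazole as full inhibition.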

Test [7] can be described thus: qHTS for Inhibitors of the vitamin D receptor (VDR): Hit Validation using a Texas Red Assay (AID 602201). Note: potency is the fitted concentration of half-maximal effect. The procedure, abridged:
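Fluorescence polarization with 1.5 uM VDR-LBD, LG19078 and 7 nM Texas Red (final). After 2 hours at ambient temperature, read at Ex 595 nm/Em 615 nm.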

Test [8] has as its target DNA polymerase iota (Homo sapiens) (UniProt Q9UNA4). The test can be described thus: qHTS for Inhibitors of Polymerase Iota: Confirmatory Assay for Cherry-picked Compounds (AID 720496). Note: potency is the fitted concentration of half-maximal effect. The following applies: Pol iota primer extension, TAMRA/BHQ fluorescence. The procedure, abridged: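 Human Pol iota (10 nM) was preincubated 15 min at room temperature with compound, then started with 50 nM TAMRA/BHQ-2 quenched primer-template substrate. Fluorescence (ex 525/em 598 nm) was read at 0 and 10 min.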

The target of test [9] is Flap endonuclease 1 (Homo sapiens) (UniProt P39748). Description: qHTS Assay for the Inhibitors of FEN1: Confirmatory Assay for Cherry-picked Compounds (AID 720498). Note: potency is the fitted concentration of half-maximal effect; nearly all actives have a fitted effect of over 60% in size. The following applies: FEN1 flap cleavage, TAMRA/BHQ2 fluorogenic DNA substrate. The procedure, abridged:
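FEN1 at 10 nM was preincubated with compound for 15 min at room temperature, then 50 nM (final) double-flap DNA substrate was added. TAMRA fluorescence released from the BHQ-2-quenched flap was read at 0 and 15 min (ex 525/em 598 nm).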

Records with an inconclusive call do not appear. Values without a mark were called inactive. This is one part of the list. Activity calls are given as the source filed them. Unless noted, calls come from the whole dose curve; as a rule, active = well fitted curve in the direction sought with a large enough effect; inconclusive = small, poorly fitted or top-dose-only effect, or another doubt; inactive = no such curve, though single readings can be large; an effect the other way counts as inactive or inconclusive.

Chain of Rap guanine nucleotide exchange factor 4 (Homo sapiens) (Q8WZA2 whole entry, looked up): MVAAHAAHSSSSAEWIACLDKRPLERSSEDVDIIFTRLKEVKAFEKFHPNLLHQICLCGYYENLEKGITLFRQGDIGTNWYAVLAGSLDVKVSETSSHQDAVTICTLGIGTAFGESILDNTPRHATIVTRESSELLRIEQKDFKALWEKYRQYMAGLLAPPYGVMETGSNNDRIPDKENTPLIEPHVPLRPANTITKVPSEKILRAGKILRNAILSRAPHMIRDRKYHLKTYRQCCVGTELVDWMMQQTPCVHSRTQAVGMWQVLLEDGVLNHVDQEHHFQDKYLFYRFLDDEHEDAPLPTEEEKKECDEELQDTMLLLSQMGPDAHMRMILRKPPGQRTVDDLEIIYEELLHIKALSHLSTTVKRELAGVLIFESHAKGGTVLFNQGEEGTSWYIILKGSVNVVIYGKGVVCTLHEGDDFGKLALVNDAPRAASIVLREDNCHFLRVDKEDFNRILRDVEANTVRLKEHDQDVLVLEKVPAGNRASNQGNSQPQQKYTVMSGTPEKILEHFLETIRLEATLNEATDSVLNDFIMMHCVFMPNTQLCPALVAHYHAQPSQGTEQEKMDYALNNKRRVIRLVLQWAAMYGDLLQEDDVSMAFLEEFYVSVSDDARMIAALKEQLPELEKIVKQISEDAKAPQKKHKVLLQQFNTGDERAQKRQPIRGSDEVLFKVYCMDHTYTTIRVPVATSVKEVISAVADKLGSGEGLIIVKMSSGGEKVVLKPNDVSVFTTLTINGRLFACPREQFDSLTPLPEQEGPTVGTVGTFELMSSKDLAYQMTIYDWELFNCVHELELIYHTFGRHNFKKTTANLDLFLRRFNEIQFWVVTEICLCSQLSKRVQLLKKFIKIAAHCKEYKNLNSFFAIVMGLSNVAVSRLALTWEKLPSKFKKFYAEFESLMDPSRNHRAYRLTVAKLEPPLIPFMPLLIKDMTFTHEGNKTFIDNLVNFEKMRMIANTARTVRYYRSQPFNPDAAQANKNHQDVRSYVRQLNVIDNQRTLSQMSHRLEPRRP
Chain of Cytochrome P450 3A4 (Homo sapiens) (P08684 whole entry, looked up): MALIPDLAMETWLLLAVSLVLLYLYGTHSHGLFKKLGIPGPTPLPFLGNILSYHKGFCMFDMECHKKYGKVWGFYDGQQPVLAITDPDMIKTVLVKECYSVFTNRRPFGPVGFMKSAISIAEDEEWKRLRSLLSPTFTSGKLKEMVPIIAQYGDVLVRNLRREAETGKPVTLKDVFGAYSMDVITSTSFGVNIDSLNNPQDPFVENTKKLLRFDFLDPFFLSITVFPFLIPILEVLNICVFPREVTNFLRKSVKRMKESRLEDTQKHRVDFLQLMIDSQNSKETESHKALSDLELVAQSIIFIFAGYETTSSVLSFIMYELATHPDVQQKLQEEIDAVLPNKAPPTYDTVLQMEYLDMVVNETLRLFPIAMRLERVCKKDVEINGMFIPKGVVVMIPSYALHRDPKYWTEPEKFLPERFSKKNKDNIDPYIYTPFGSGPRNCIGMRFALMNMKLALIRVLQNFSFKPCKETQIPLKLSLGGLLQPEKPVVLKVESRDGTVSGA
Chain of Flap endonuclease 1 (Homo sapiens) (P39748 whole entry, looked up): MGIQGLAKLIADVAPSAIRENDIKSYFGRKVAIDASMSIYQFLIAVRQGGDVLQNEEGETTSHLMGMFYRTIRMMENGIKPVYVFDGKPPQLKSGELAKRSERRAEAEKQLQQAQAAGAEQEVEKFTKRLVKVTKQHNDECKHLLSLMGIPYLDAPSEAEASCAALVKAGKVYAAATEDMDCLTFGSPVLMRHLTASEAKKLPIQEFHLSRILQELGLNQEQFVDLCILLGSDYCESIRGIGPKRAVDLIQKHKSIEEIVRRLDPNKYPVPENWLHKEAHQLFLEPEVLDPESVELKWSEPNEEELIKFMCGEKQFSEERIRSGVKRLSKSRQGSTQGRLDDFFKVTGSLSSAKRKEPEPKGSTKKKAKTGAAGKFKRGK
Chain of DNA polymerase iota (Homo sapiens) (Q9UNA4 whole entry, looked up): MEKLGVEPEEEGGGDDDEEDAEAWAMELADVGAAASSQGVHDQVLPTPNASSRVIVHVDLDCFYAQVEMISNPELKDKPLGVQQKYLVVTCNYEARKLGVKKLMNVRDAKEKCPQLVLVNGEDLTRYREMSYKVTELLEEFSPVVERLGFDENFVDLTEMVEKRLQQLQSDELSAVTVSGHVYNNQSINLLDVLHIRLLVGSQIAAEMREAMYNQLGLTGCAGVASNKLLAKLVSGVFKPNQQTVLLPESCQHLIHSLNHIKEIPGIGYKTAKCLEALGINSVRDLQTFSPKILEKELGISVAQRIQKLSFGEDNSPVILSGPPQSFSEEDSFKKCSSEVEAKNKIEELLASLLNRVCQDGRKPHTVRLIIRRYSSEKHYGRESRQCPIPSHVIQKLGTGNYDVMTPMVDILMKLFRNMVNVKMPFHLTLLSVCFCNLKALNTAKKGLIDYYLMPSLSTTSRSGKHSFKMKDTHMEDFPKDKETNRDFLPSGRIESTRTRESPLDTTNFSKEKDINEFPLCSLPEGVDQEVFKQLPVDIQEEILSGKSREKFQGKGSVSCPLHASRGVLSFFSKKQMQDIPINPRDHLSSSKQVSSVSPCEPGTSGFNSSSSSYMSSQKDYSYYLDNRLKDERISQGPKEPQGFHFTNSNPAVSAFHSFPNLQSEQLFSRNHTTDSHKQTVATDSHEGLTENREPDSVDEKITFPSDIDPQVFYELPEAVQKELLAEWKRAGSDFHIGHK

As for `CCOc1cc(C)c(-c2onc(C(F)(F)F)c2-c2csc(C)n2)c(O)c1`, the Potency entry in test [1], in [2], in test [3] and in test [4] was “inactive” each time.
Take `O=C(CSc1nnc(-c2ccco2)c(-c2ccco2)n1)c1ccccc1`: the Potency entry in [1], in [2], in test [3] and in [4] was “inactive” throughout.
Take `COC(=O)c1sc(-c2ccc(C(C)(C)C)cc2)cc1NC(=O)CSCC(=O)O`: the Potency entry in test [1], in [2], in [3] and in [4] was “inactive” throughout.
As for `CCOC(=O)c1c(NC(=O)c2ccc(S(=O)(=O)N(C)CC3CCCO3)cc2)sc2c1CCN(C)C2` (configuration not stated), the Potency entry in test [1], in test [2], in [3] and in test [4] was “inactive” each time.
Regarding `O=C(O)CN1C(=O)/C(=C\c2cc(Br)ccc2OCc2ccc([N+](=O)[O-])cc2)SC1=S`, the Potency result in [1], in test [2], in test [3] and in [4] was “inactive” in each case.
In the case of `CCOC(=O)c1c(CC(C)C)csc1NC(=O)COC(=O)c1ccc(O)cc1`, the Potency entry in test [1], in test [2], in test [3] and in test [4] was “inactive” in each case.
`CCc1cc(=O)oc2cc(C)cc(OCC(=O)N[C@@H](CSCc3ccccc3)C(=O)O)c12`: the Potency result in test [1], in test [2], in test [3] and in test [4] was “inactive” each time.
With `Cc1c(C(=O)N2CCCC2)oc2ccc(Br)cc12`, the Potency result in test [1], in test [2], in [3] and in test [4] was “inactive” in each case.
As for `COc1ccc(/C=N/NC(=O)c2ccccc2O)cc1Cn1nnc2ccccc21`, the Potency entry in test [1], in test [2], in [3] and in [4] was “inactive” throughout.
For `COc1ccccc1/C=C/C=c1\sc2nc(=O)c(Cc3ccccc3)nn2c1=O`, the Potency entry in test [1], in [2], in test [3] and in [4] was “inactive” throughout.
Regarding `CN(CC(=O)Nc1ccc(F)cc1)C(=O)COc1ccc(C(=O)c2ccccc2)cc1`, the Potency entry in test [1], in [2], in test [3] and in [4] was “inactive” each time.
As to `COc1cccc(C(=O)Oc2ccc(/C=N/Nc3ccc(C(=O)O)cc3)cc2OC)c1`, the Potency entry in [1], in [2], in test [3] and in test [4] was “inactive” throughout.
As to `CC(C)CCNC(=O)C(CC(C)C)N(Cc1ccc2c(c1)OCO2)C(=O)c1snc(C(N)=O)c1N` (configuration not stated), the Potency entry in [1], in [2] and in test [4] was “inactive” throughout.
As to `CCOC(=O)C(C)Sc1ncc(OC)c(Sc2ccc(Cl)cc2)n1` (configuration not stated), the Potency entry in test [1], in [2] and in test [4] was “inactive” throughout.
On to `CCCCC[C@H](C)N1C[C@H](COCc2ccccc2)Oc2cc(N3CCC[C@H]3C(N)=O)ccc2S1(=O)=O`, for which the Potency entry in [1], in test [2], in [3] and in test [4] was “inactive” in each case.
For `CC1=C(C(=O)OCc2ccccc2)C(c2ccc(C(C)(C)C)cc2)NC(=O)N1CCCCCC(=O)O` (configuration not stated), the Potency entry in test [5], in test [6], in [1], in [2], in [3] and in [4] was “inactive” throughout.
As to `CCCCC[C@H](C)N1C[C@@H](COCc2ccccc2)Oc2cc(N3CC[C@H](N(C)C)C3)ccc2S1(=O)=O`, the Potency entry in test [1], in test [2] and in test [4] was “inactive” throughout.
As for `CCOc1ccc(NC(=NCc2ccc3c(c2)OCO3)SC2CC(=O)N(c3ccc(C(=O)O)cc3)C2=O)cc1` (configuration not stated), the Potency entry in [1], in test [2], in test [3] and in [4] was “inactive” each time.
`O=C(NC1CCCCC1)C(c1ccc(C(F)(F)F)cc1)n1c(=O)c(-c2ccco2)nc2ccccc21` (configuration not stated): the Potency entry in [1], in test [2] and in test [4] was “inactive” throughout.
Regarding `C=CCn1c(SCc2cc([N+](=O)[O-])cc3c2OCOC3)nc2cc(C(=O)O)ccc2c1=O`, the Potency entry in test [1], in [2] and in test [4] was “inactive” in each case.
As for `COc1cc(C(=O)N(C)CCOc2ccccc2)ccc1OCC(=O)Nc1cccc(C(F)(F)F)c1`, the Potency result in test [1], in test [2] and in test [4] was “inactive” each time.
On to `COc1ccc(-c2cc(N)n(S(=O)(=O)c3c(F)c(F)c(F)c(F)c3F)n2)cc1OC`, for which the Potency in test [7] is 20 µM (active). For the same compound, the Potency result in [1] was “inactive”. In addition, the activation in test [2] was 7.68% [at 17.1 µM, percent relative to cAMP agonist control]. Also, in test [3], the activity change, negative = inhibition was 6.6% [at 30.8 µM].
On to `COc1ccccc1N1C(=O)C2C(C(=O)c3ccccc3)=NN(c3ccc(Br)cc3)C2C1=O` (configuration not stated), for which the Potency entry in test [1], in test [2], in [3] and in test [4] was “inactive” throughout.
As to `COc1cc(Br)cc(C(=O)N2CCc3ccccc32)c1OC`, the Potency entry in test [1], in test [2] and in [4] was “inactive” each time.
For `CCCN(CC(=O)Nc1ccccc1C)C(=O)c1oc2ccc(OCC)cc2c1C`, the Potency entry in test [1], in test [2] and in [4] was “inactive” throughout.
Take `CCOC(=O)c1c(C)[nH]c(C)c1C(=O)COC(=O)c1cc(OC)cc(OC)c1`: the Potency result in [1], in [2] and in test [4] was “inactive” throughout.
In the case of `CCc1ccc(S(=O)(=O)Nc2cc(SCC(=O)O)c(O)c3ccccc23)cc1`, the Potency entry in test [1], in test [2] and in test [3] was “inactive” in each case. Besides, the Potency in [4] was 14.1 µM (active).
Regarding `COc1ccc(-c2nn(-c3ccccc3)cc2/C=C2/SC(=S)N(CCCC(=O)O)C2=O)c(C)c1`, the Potency in [8] is 75.2 µM (active); in test [9] it was 47.8 µM (active). For the same compound, the Potency result in test [1], in test [2], in test [3] and in test [4] was “inactive” in each case.
